Results taken from PubChem BioAssay AID1345085 (National Center for Advancing Translational Sciences (NCATS), 2018).
Results filed as inconclusive are left out. Where a call stands in place of a potency, no number is given. Calls of active or inactive are those of the source. Calls come from the whole dose curve; as a rule, active = well fitted cell-killing curve with a large enough effect; inconclusive = small, poorly fitted or top-dose-only effect, or effect the other way; inactive = no such curve, though single readings can be large or run the other way.

Tested on: C33A
Assay: Confirmatory qHTS for gynecologic anti-cancer compounds from libraries of approved drugs and bioactive compounds; note: nearly all actives have a fitted effect of over 55% in size
Conditions: gynecologic cancer cell panel viability, ATPlite luminescence, 48 h; series mostly up to 57.6 µM
Procedure, shortened: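 IC50 values derive from an ATPlite ATP-content luminescence assay following 48 h treatment at 37 C. Each compound ran as an 11-concentration, threefold series (57.5 uM to 0.977 nM); HEK 293T served as control line for selectivity index.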
Potency is the fitted concentration of half-maximal effect.

## CN(C)C(CCOc1cccc2ccccc12)c1ccccc1 (centres undefined)
  Potency: inactive

## Cc1cc(Nc2nc(N[C@@H](C)c3ccc(F)cc3)c(C#N)cc2F)n[nH]1
  Potency: inactive

## CN(C)CCC(CSc1ccccc1)Nc1ccc(S(=O)(=O)NC(=O)c2ccc(N3CCN(Cc4ccccc4-c4ccc(Cl)cc4)CC3)cc2)cc1[N+](=O)[O-] (centres undefined)
  Potency: inactive

## CN1C2CCC1CC(OC(=O)[C@H](CO)c1ccccc1)C2 (some centres undefined)
  Potency: inactive

## OC[C@H]1O[C@@H](n2cnc3c(=S)nc[nH]c32)[C@H](O)[C@@H]1O
  Potency: 10.9 µM (active)

## CCCC(Nc1nc(-c2ccc(NC(=O)NCC)c(OC)c2)ncc1C)c1cccnc1 (centres undefined)
  Potency: 0.153 µM (active)

## Cc1c(NC(=O)OCC2COCCN2)cn2ncnc(Nc3ccc4c(cnn4Cc4cccc(F)c4)c3)c12 (centres undefined)
  Potency: 24.3 µM (active)

## CN1C(=O)C(Cc2c[nH]c3ccccc23)NC1=S (centres undefined)
  Potency: inactive

## CS(=O)(=O)c1ccc(-c2cnc(N)c(C(=O)Nc3ccccc3)n2)cc1
  Potency: inactive

## CC(C)C[C@H](NC(=O)[C@H](CCc1ccccc1)NC(=O)CN1CCOCC1)C(=O)N[C@@H](Cc1ccccc1)C(=O)N[C@@H](CC(C)C)C(=O)[C@@]1(C)CO1
  Potency: 6.11 µM (active)

## Nc1ncnc2c1ncn2[C@@H]1O[C@H](CO)C[C@H]1O
  Potency: inactive

## CNC(=O)c1nn(C)c2c1C(C)(C)Cc1cnc(Nc3ccc(N4CCN(C)CC4)cc3)nc1-2
  Potency: inactive

## O=C(CCCCCCC(=O)Nc1ccccc1)NO
  Potency: 3.43 µM (active)

## CC(Oc1cc(-n2cnc3ccc(CN4CCN(C)CC4)cc32)sc1C(N)=O)c1ccccc1C(F)(F)F (centres undefined)
  Potency: 5.44 µM (active)
